# Reference: PubChem BioAssay (Tox21)
# Records with an inconclusive call do not appear. Entries that show only a call come without a potency. Unmarked numbers belong to inactive results. Active and inactive are the calls of the source. The call rests on the fitted dose curve; in most records, active means well fitted cell-killing curve with a large enough effect in the repeat runs; inconclusive means weak or mixed curves, or effect the other way; inactive means flat fitted curve, though single readings scatter.
# Assay: cAMP Responsive Elements (CRE) small molecule agonists, cell-based qHTS assay: qHTS cell viability counter screen (AID 2060914); further: nearly all actives have a fitted effect of over 50% in size
# Details: CRE-bla HEK293T viability, CellTiter-Glo luminescence, 5 h; series mostly up to 92.4 µM
# Summary of the method: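 Cells are seeded and incubated 18 h, treated with compounds in DMSO for 3 h, read for the bla reporter, then given CellTiter-Glo; luminescence is measured after 30 min at room temperature.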
# Potency means the concentration at half of the fitted maximal effect.
Structure (SMILES),Potency,"activity change, negative = cytotoxicity"
O=C(CCCCC(=O)Nc1c(I)cc(I)c(C(=O)O)c1I)Nc1c(I)cc(I)c(C(=O)O)c1I,inactive,
NC(N)=S,inactive,
Nc1ccc(-c2ccc(F)cc2)cc1,inactive,
C=CCc1cc(S(=O)(=O)c2ccc(O)c(CC=C)c2)ccc1O,inactive,
CC(CO)CO,inactive,
CCO[C@@H]1O[C@H](C(COCc2ccccc2)OCc2ccccc2)[C@H](OCc2ccccc2)[C@H]1O (stereo not given in full),inactive,
CC/C=C\CCCCCO,inactive,
Cc1cc(C)c(C)c(O)c1,inactive,
C=COCCOCCOC=C,inactive,
CC1=C(C/C=C(\C)CCC[C@H](C)CCC[C@H](C)CCCC(C)C)C(=O)c2ccccc2C1=O,inactive,
CC(=O)N1CCN(c2ccc(OC[C@H]3CO[C@](Cn4ccnc4)(c4ccc(Cl)cc4Cl)O3)cc2)CC1,68.6 µM (active),
S=C(NC1CCCCC1)NC1CCCCC1,inactive,
CC1CCCNC1 (stereo not given),inactive,
NC(CCC(=O)O)C(=O)O (stereo not given),inactive,
O=C(O)c1cccc(Cl)c1Cl,inactive,
CCOc1ccc2nc3cc(N)ccc3c(N)c2c1,inactive,
OCCC1CCCCN1 (stereo not given),inactive,
CCC(C)N(C)C(=O)c1cc2ccccc2c(-c2ccccc2Cl)n1 (stereo not given),inactive,
C/C=C1/C(=O)C[C@H]2[C@@H]3CCC4=CC(=O)CC[C@]4(C)[C@H]3CC[C@]12C,inactive,
OC[C@H]1O[C@H](O[C@]2(CCl)O[C@H](CCl)[C@@H](O)[C@@H]2O)[C@H](O)[C@@H](O)[C@H]1Cl,inactive,

Structure (SMILES),Potency,"activity change, negative = cytotoxicity"
CC1CC(OC(=O)C(O)c2ccccc2)CC(C)(C)N1C (stereo not given),inactive,
CC(C)=CCC1C(=O)N(c2ccccc2)N(c2ccccc2)C1=O,inactive,
CO[C@H]1O[C@H](CO)[C@@H](O)[C@H](O)[C@H]1O,inactive,
CCCCCCCCCCOCC(O)CN (stereo not given),inactive,
COCCOC(=O)c1ccccc1C(=O)OCCOC,inactive,
CC(=O)S[C@H](C(=O)N[C@H]1Cc2ccccc2[C@H]2CCC[C@@H](C(=O)O)N2C1=O)C(C)C,inactive,
O=C(O)c1nc(Cl)c(Cl)c(Cl)c1Cl,inactive,
CCCCOCCOCCO,inactive,
O=c1[nH]c(=O)c2[nH]c(=O)[nH]c2[nH]1,,8.03% [at 8.39 µM]
C[C@]12C=CC(=O)C=C1[C@@H](F)C[C@@H]1[C@@H]2[C@@H](O)C[C@@]2(C)[C@H]1CC[C@]2(O)C(=O)CO,inactive,
Cc1ncc[nH]1,inactive,
Sc1nc(S)nc(S)n1,inactive,
CCCCCCCCCCc1ccccc1,inactive,
CCOC(=O)C(=O)c1csc(NC=O)n1,inactive,
OC1CCCc2ccccc21 (stereo not given),inactive,
CC(=O)OC(C)C,inactive,
CCOC(=O)c1ccccc1O,inactive,
CCCCCCCCCOS(=O)(=O)O,inactive,
O=S(=O)(Cl)c1c(Cl)cccc1Cl,inactive,
COCCOCCOCCO,inactive,
